Structures are written as SMILES. Activity calls are given as the source filed them.

This is an account of results in PubChem BioAssay.

The nature of assay [1]: small molecules captured by biotinylated probe aFSTL3 – biochemical, small-molecule microarray, fluorescence 635/667, stem cell growth factor project, primary screen (AID 1064).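 Note: measures binding of the biotinylated anti-FSTL3 antibody to printed compounds.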 To be noted: higher = more signal.
Assay [2] can be described thus: binders from COS7 lysate, DM2A8 probe, primary screen, torsin A project, cell lysate, small-molecule microarray, fluorescence 635/667 (AID 1065). As to conditions: higher = more signal, COS7 lysate expressing mutant human TOR1A.
Assay [3] is described as follows: small molecules captured by biotinylated probe aFGF2 – biochemical, small-molecule microarray, fluorescence 635/667, stem cell growth factor project, primary screen (AID 1067).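 Note: measures binding of biotinylated aFGF2 protein to printed compounds on slides; z-score merges feature fluorescence and signal-to-noise across triplicate slides.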 To be noted: higher = more signal.
A short description of assay [4]: small molecules captured by biotinylated probe aFGF10 – biochemical, small-molecule microarray, fluorescence 635/667, stem cell growth factor project, primary screen (AID 1071).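 Note: score merges 667 nm spot intensity and signal to noise from triplicate slides.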 As to conditions: higher = more signal.
Assay [5] addresses Neurogenic locus notch homolog protein 2 (Homo sapiens) (UniProt Q04721). Description: small molecules binding Notch2 protein – biochemical, small-molecule microarray, 635 nm fluorescence, stem cell growth factors, primary screen (AID 1073). As to conditions: higher = more signal.
Assay [6] deals with Pro-neuregulin-1, membrane-bound isoform (Homo sapiens) (UniProt Q02297). Nature of the assay: small molecules binding neuregulin-1 protein – biochemical, small-molecule microarray, fluorescence 635/667, psychiatric disease protein project, primary screen (AID 1075).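 Note: score combines 667 nm spot fluorescence with signal to noise.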 As to conditions: NRG1 binding, 635 nm fluorescence, higher = more signal.
Sequence of Pro-neuregulin-1, membrane-bound isoform (Homo sapiens) (Q02297 whole entry, looked up, the tested form may be a part, canonical isoform): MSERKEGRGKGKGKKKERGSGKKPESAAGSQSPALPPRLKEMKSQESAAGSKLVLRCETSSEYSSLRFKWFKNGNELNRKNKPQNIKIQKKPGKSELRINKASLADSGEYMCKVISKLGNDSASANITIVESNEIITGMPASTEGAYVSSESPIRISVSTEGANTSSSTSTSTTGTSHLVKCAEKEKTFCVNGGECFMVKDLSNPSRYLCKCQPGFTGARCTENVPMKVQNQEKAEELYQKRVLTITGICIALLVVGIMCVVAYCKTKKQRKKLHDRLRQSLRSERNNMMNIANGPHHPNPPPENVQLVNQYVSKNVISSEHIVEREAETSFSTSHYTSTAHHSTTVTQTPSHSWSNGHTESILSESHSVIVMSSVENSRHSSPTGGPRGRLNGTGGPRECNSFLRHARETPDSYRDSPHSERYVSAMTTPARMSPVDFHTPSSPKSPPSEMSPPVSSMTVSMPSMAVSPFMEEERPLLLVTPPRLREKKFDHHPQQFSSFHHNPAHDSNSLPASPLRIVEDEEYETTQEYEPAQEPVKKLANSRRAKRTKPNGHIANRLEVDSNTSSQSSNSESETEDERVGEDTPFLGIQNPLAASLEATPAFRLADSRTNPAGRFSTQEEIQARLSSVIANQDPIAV
For assay [7], the system named is Neuregulin-1 EGF-like domain. Description: small molecules binding NRG1 EGF domain – biochemical, small-molecule microarray, 635 nm fluorescence, primary screen (AID 1081).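 Note: binding of the protein to compounds printed on small-molecule microarray slides.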 As to conditions: higher = more signal.
Assay [8] is described as follows: FRG1 expression reporter modulators in myotubes – cell-based, C2C12 myotubes, firefly/Renilla luciferase, luminescence, FRG1 inhibition for FSHD, primary screen (AID 1084). As to conditions: FRG1 promoter luciferase, higher = more signal, called active from +8 up or from −8 down.
The nature of assay [9]: small molecules captured by biotinylated probe aFST – biochemical, small-molecule microarray, fluorescence 635/667, stem cell growth factor project, primary screen (AID 1086).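 Note: score merges 667 nm fluorescence with signal-to-noise of each printed compound spot.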 To be noted: higher = more signal.
The nature of assay [10]: binders of probe aHhip on microarray, primary screen, stem cell growth factor project, biochemical, small-molecule microarray, fluorescence 635/667 (AID 1087).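 Note: score merges spot fluorescence at 667nm with spot signal to noise ratio.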 To be noted: higher = more signal.
The test system of assay [11] is PRMT1 (protein arginine N-methyltransferase 1). Description: small molecules binding arginine methyltransferase PRMT1 – biochemical, small-molecule microarray, 635 nm fluorescence, primary screen (AID 1088).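 Note: binding of Prmt1 protein to compounds spotted on small-molecule microarray slides.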 To be noted: higher = more signal.
Assay [12] can be described thus: growth effects on S. cerevisiae YJM789 – YJM789 clinical isolate, OD600, 24 h, basal, primary screen (AID 1089).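 Note: growth of clinical yeast isolate S. cerevisiae YJM 789 seeded 1000 cells per well; test concentration not given here.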 As to conditions: higher = more signal, called active from +8 up or from −8 down.
A short description of assay [13]: S. pombe growth modifiers, basal conditions – strain 972, OD600, 24 h, no modulator, primary screen (AID 1090).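 Note: basal condition with compound alone and no growth modifier present; test concentration not given here.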 To be noted: S. pombe 972 growth, higher = more signal, called active from +8 up or from −8 down.
The nature of assay [14]: budding yeast growth modifiers under rapamycin – strain BY4716, OD600, 96 h, primary screen (AID 1091). Note: test concentration not given here. To be noted: S. cerevisiae BY4716 + rapamycin, higher = more signal, called active from +8 up or from −8 down.
Assay [15] addresses Torsin-1A-interacting protein 2 (Homo sapiens) (UniProt Q8NFQ8). Nature of the assay: small molecules binding lysate-expressed LULL1 – cell lysate, human LULL1 lysate, 635/667 nm fluorescence, primary screen (AID 1092).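 Note: probe is lysate of COS7 cells overexpressing human LULL1; score merges per-feature 667 nm fluorescence with signal-to-noise.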 As to conditions: small-molecule microarray, hLULL1 lysate binding, 635 nm fluorescence; higher = more signal.
A short description of assay [16]: optical density change of DRC41 E. coli – strain DRC41, OD650, 24 h, E. coli filamentation project, primary screen (AID 1093).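 Note: MC1000 strain lacking acrAB efflux and sulA so SOS filamentation is blocked; test concentration not given here.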 As to conditions: E. coli DRC41 growth, higher = more signal, called active from +8 up or from −8 down.
Assay [17] can be described thus: probe aLefty2 binding to arrayed compounds – biochemical, biotinylated probe, 635/667 nm fluorescence, primary screen (AID 1094).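 Note: score merges spot fluorescence near 667 nm with spot signal-to-noise ratio.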 To be noted: small-molecule microarray, higher = more signal.
For assay [18], the system named is Noggin (protein binding on small-molecule microarray). Description: small molecules binding Noggin protein – biochemical, 635/667 nm fluorescence, primary screen (AID 1095).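 Note: score merges 667 nm feature fluorescence with signal to noise over triplicate slides.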 To be noted: 635 nm fluorescence, higher = more signal.
For assay [19], the target named is Neurogenic locus notch homolog protein 3 (Homo sapiens) (UniProt Q9UM47). Description: small molecules binding NOTCH3 protein – biochemical, 635/667 nm fluorescence, primary screen (AID 1096). As to conditions: small-molecule microarray, 635 nm fluorescence, higher = more signal.
Sequence of Neurogenic locus notch homolog protein 3 (Homo sapiens) (Q9UM47 whole entry, looked up): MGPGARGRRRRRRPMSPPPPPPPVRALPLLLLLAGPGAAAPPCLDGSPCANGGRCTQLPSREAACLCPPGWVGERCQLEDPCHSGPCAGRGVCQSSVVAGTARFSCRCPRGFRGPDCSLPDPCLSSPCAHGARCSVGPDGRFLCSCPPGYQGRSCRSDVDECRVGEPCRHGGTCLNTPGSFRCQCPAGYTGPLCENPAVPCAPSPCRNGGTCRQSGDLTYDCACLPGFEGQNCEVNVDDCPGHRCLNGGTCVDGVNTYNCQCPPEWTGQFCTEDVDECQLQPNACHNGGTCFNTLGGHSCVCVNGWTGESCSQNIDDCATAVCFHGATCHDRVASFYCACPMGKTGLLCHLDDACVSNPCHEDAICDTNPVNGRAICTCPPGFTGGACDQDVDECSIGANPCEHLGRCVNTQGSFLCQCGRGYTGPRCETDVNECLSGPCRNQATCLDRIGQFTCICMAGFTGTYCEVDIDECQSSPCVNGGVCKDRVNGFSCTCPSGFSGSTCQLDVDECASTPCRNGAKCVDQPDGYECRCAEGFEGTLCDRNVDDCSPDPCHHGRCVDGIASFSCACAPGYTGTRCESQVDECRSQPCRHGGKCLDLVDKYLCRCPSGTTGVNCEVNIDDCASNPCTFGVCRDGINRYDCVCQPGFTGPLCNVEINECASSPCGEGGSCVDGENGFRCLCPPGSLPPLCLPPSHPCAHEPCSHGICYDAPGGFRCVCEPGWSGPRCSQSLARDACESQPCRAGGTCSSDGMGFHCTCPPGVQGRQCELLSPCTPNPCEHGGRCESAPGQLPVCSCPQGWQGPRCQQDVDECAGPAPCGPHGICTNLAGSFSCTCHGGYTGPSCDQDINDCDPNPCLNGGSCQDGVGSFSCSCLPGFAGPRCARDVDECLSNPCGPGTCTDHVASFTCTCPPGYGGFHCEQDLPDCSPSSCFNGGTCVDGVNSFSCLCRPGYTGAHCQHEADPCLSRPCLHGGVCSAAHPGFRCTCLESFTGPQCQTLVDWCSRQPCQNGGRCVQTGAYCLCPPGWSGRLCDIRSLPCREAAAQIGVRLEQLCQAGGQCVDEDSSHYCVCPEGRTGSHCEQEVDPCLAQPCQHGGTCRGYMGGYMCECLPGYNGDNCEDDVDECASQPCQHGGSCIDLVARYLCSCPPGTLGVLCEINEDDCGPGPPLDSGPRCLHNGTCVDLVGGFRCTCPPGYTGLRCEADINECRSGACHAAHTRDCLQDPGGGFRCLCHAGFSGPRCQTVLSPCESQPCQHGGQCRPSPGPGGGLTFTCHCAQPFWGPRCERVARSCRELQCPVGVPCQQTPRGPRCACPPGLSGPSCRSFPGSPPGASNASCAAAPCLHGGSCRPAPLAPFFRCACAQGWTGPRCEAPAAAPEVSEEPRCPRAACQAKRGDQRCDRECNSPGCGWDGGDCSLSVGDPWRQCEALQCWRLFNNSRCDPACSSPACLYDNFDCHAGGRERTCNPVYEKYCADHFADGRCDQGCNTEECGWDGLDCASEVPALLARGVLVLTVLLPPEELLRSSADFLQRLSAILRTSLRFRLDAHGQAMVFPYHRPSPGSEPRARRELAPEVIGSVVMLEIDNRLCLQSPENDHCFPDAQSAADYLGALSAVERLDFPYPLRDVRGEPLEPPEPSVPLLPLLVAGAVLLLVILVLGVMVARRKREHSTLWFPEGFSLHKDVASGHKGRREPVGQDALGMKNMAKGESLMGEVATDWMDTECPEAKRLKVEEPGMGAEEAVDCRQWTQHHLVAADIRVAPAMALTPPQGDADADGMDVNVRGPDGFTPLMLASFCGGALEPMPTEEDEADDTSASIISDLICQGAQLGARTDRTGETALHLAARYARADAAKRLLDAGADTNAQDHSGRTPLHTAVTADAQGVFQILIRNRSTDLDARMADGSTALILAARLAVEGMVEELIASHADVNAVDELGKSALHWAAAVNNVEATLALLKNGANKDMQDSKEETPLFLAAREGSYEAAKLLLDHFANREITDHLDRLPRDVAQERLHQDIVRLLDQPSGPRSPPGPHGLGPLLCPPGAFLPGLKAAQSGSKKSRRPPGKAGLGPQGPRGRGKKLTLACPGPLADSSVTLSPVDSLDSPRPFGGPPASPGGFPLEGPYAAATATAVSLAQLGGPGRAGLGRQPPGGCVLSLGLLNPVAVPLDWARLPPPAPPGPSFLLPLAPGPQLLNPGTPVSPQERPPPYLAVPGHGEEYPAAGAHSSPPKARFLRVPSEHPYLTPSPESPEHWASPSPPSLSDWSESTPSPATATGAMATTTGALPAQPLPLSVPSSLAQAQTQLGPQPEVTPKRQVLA
Assay [20] can be described thus: probe aEGFR binding to arrayed compounds – biochemical, biotinylated probe, 635/667 nm fluorescence, primary screen (AID 1097).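 Note: probe is a biotinylated anti-EGFR antibody binding compounds printed on slides; score combines fluorescence near 667 nm and signal to noise of each spot.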 To be noted: small-molecule microarray, higher = more signal.

Sequence of Torsin-1A-interacting protein 2 (Homo sapiens) (Q8NFQ8 whole entry, looked up): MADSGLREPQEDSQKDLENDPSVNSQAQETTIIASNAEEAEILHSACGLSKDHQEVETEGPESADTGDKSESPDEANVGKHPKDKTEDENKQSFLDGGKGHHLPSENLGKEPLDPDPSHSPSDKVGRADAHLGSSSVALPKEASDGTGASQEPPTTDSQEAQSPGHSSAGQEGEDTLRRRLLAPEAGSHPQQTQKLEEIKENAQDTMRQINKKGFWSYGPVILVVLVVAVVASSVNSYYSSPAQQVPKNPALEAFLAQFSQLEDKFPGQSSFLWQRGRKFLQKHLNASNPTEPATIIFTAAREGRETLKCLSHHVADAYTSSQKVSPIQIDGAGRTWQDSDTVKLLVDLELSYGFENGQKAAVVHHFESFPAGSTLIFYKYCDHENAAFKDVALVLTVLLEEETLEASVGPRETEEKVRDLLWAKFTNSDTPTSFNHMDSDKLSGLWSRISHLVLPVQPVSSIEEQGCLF

As to `COC(=O)[C@@]1(Cc2ccccc2N=[N+]=[N-])N=C(c2ccc(OCCCO)cc2)O[C@H]1c1ccccc1N=[N+]=[N-]`, the composite z-score is 0.663 in assay [1]; 0.192 in [2]; 0.0131 in assay [3]; -0.0009 in [4]; 0.648 in assay [5]; 0.859 in assay [6]. Besides, the composite z-score in assay [7] was 1.27; in [9] it was 0.214; in assay [10], -0.0123; in assay [11], 1.54; in assay [15], 2.05; in assay [17], 0.258. The composite z-score in [18] was 0.717; in assay [19] it was 0.647; in assay [20], -0.0211. In addition, the z-score in assay [8] was -0.492 (inactive); in assay [12], -1.13 (inactive); in [13], -3.84 (inactive); in assay [14], 26.2 (active); in [16], 1.51 (inactive).

Turning to `COC1OC[C@]2(C)[C@H]3C4=C(CN2C(=O)OC(C)(C)C)[C@H](C)C(CO)C(CO)C4CC[C@@H]13` (stereo not given in full), the composite z-score was 1.99 in assay [1]; 0.473 in [2]; 0.236 in assay [3]; 0.557 in [4]; 1.79 in [5]; 1.82 in [6]. Also, the composite z-score in [7] turned out to be 1.25; in [9], 1.85; in [10], 1; in assay [11] it was 1.18; in [15] it was 3.44; in [17], 0.858. Further, the composite z-score was -0.05 in assay [18], 0.96 in assay [19] and 0.187 in [20]. The z-score in assay [8] is 2.38 (inactive); in assay [12] it was 0.58 (inactive); in assay [13], 1.22 (inactive); in assay [14] it was 0.867 (inactive); in [16], -0.172 (inactive).

With `O=C1OCCC=C[C@H]2OC34C=CCN(Cn5nnc6ccccc65)C(=O)[C@H]3N(CCCCCCO)C(=O)[C@@H]4C12` (stereo not given in full), the composite z-score in assay [1] is 0.603; in [2], 0.134; in assay [3], -0.129; in [4] it was -0.612; in assay [5] it was -1.29; in assay [6], -0.207. Besides, the composite z-score in assay [7] is 1.11; in assay [9] it was -0.564; in [10] it was -0.134; in assay [11], -0.0465; in assay [15], 0.529; in [17], -0.0741. Further, the composite z-score in assay [18] is -1.09; in [19], -0.36; in assay [20] it was -0.354. The z-score in assay [8] was -0.229 (inactive); in assay [12] it was 0.298 (inactive); in [13], 0.577 (inactive); in assay [14], 0.194 (inactive); in [16], -0.369 (inactive).

`C=C[C@@H](OC)[C@H](OC(=O)Nc1ccc(SC)cc1)c1ccc(O)c(F)c1`: the composite z-score in assay [1] was 0.0213; in [2] it was 0.5; in [3], -0.0024; in assay [4], 0.362; in assay [5] it was -0.0166; in assay [6], 1.25. For the same compound, the composite z-score was 1.35 in assay [7]; 0.2 in assay [9]; -0.069 in [10]; 1.56 in assay [11]; 2.58 in assay [15]; -0.0654 in assay [17]. In addition, the composite z-score in assay [18] was 0.808; in [19] it was 0.185; in assay [20], -0.126. Further, the z-score in assay [8] is 3.87 (inactive); in assay [12], 1.05 (inactive); in assay [13], 0.123 (inactive); in assay [14] it was 1.65 (inactive); in assay [16], 0.374 (inactive).

As for `CC(C)(C)OC(=O)CC[C@]1(C(=O)NCC(O)CO)N=C(c2ccc(OCCCO)cc2)O[C@H]1c1ccccc1` (stereo not given in full), the composite z-score is 1.07 in assay [1]; 1.58 in assay [2]; -0.0099 in assay [3]; 0.391 in assay [4]; 0.493 in [5]; 0.866 in [6]. Moreover, the composite z-score in assay [7] was 1.33; in assay [9] it was 0.36; in assay [10], -0.323; in [11], -0.362; in [15], 3.45; in assay [17], 0.0424. Besides, the composite z-score in assay [18] is -0.837; in assay [19], -0.89; in assay [20] it was 0.109. In addition, the z-score was 0.974 (inactive) in assay [8]; -0.866 (inactive) in [12]; -0.956 (inactive) in assay [13]; -0.744 (inactive) in assay [14]; 1.91 (inactive) in assay [16].
